Reference: PubChem BioAssay (Tox21)
Unmarked numbers belong to inactive results. Inconclusive results are not listed. A call without a number means that no potency is given here. The source made the active and inactive calls. Unless noted, calls come from the whole dose curve; as a rule, active = well fitted curve in the direction sought with a large enough effect in the repeat runs; inconclusive = weak or mixed curves; inactive = no such curve, though single readings can be large; an effect the other way counts as inactive or inconclusive.

Assays:
[1] = qHTS assay to identify small molecule antagonists of the estrogen related receptor (ERR) signaling pathway from Tox21 library - cell viability counter screen (AID 1224834); note: nearly all actives have a fitted effect of over 30% in size; note: potency is the fitted concentration of half-maximal effect
Summary of the method: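 ERR reporter cells, 2,000 per well, rested 6 h, then exposed to compound in DMSO for 17.5 hours at 37 C. Viability read as fluorescence after 30 min with CellTiter-Fluor.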

[2] = qHTS assay to identify small molecule agonists of the constitutive androstane receptor (CAR) signaling pathway - cell viability counter screen (AID 1224836); note: nearly all actives have a fitted effect of over 45% in size
Summary of the method: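 Compound titrations (15 concentrations) went onto HepG2-CYP2B6-hCAR cells 4 h after seeding, alongside PK11195 at a final 0.75 uM; a 23 h, 37 C/5% CO2 incubation preceded CellTiter-Fluor viability measurement.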

[3] = qHTS assay to identify small molecule antagonists of the constitutive androstane receptor (CAR) signaling pathway - cell viability counter screen (AID 1224837); note: nearly all actives have a fitted effect of over 45% in size
Summary of the method: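 HepG2 cells stably carrying hCAR and CYP2B6-2.2kb reporter, stimulated with 50 nM CITCO and compounds at 15 concentrations for 23 h at 37 C. Viability measured by CellTiter-Fluor fluorescence.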

[4] = target: Nuclear receptor subfamily 1 group I member 3 (Homo sapiens) (UniProt Q14994); test: qHTS assay to identify small molecule antagonists of the constitutive androstane receptor (CAR) signaling pathway (AID 1224838); note: nearly all actives have a fitted effect of over 40% in size; note: potency is the fitted concentration of half-maximal effect
Sequence of Nuclear receptor subfamily 1 group I member 3 (Homo sapiens) (Q14994 whole entry, looked up): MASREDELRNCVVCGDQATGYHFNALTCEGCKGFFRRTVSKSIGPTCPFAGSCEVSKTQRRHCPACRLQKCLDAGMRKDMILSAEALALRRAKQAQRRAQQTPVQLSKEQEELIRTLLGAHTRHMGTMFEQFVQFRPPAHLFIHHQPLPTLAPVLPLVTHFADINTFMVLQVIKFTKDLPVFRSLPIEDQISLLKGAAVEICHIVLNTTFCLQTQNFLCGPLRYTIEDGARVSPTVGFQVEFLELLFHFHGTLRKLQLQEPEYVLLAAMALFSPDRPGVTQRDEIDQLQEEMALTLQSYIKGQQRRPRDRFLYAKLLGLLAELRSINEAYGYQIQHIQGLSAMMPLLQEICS
Summary of the method: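 HepG2 cells stably carrying hCAR and a CYP2B6-2.2kb luciferase reporter, seeded 4 hrs before compound (15 concentrations). Stimulated with 50 nM CITCO for 24 hr at 37 C. ONE-Glo luminescence read after 30 min at room temperature.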

[5] = target: Nuclear receptor subfamily 1 group I member 3 (Homo sapiens) (UniProt Q14994); test: qHTS assay to identify small molecule agonists of the constitutive androstane receptor (CAR) signaling pathway (AID 1224839); note: nearly all actives have a fitted effect of over 15% in size; note: potency is the fitted concentration of half-maximal effect
Summary of the method: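 In this screen, CAR-driven CYP2B6 promoter activity is measured by luminescence in HepG2-CYP2B6-hCAR cells after 24 h with test compounds and 0.75 uM PK11195 (final concentration).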

[6] = qHTS assay to identify small molecule antagonists of the estrogen related receptor signaling pathway with the pleiotropic PPARgamma coactivator (PGC) from Tox21 10K library - cell viability counter screen (AID 1224840; active = well fitted cell-killing curve with a large enough effect in the repeat runs, not every such curve was filed as active; note: nearly all actives have a fitted effect of over 40% in size; note: potency is the fitted concentration of half-maximal effect)
Summary of the method: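 PGC/ERR cells (2,000/well) plated 6 h, then compound-treated for 17.5 h at 37 C. Viability measured by CellTiter-Fluor fluorescence after 30 min at 37 C, multiplexed with the pathway assay.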

[7] = qHTS assay to identify small molecule agonists of the hypoxia (HIF-1) signaling pathway - cell viability counter screen (AID 1224844; calls by dose curve; note: nearly all actives have a fitted effect of over 50% in size)
Summary of the method: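 HRE-bla ME-180 cells, 2,000/well in 0.5% dialyzed FBS medium, treated 17 h at 37C with compounds. Viability read in the same wells as the bla reporter, by CellTiter-Glo luminescence after 30 min at room temperature.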

[8] = qHTS assay to identify small molecule agonists of H2AX (AID 1224845; active = well fitted activation curve with a large enough effect in the signal ratio in the repeat runs, not every such curve was filed as active; the % refers to the signal ratio; note: potency is the fitted concentration of half-maximal effect)
Summary of the method: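 Wild-type CHO-K1 cells, plated overnight, exposed 3hr at 37C to 15 concentrations (0.76% DMSO final). Lysed, then HTRF anti-pH2AX (S139) cryptate and anti-H2AX-d2 antibodies, 24 hr room temperature; 665/620 nm emission read.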

[9] = qHTS assay to identify small molecule agonists of the hypoxia (HIF-1) signaling pathway (AID 1224846; active = well fitted activation curve with a large enough effect in the signal ratio in the repeat runs, not every such curve was filed as active; the % refers to the signal ratio)
Summary of the method: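 HRE-bla ME-180 beta-lactamase reporter cells in medium with 0.5% dialyzed FBS, pre-incubated 5 h then exposed to compounds 17 h at 37C, 5% CO2; reporter induction read with CCF4-AM FRET substrate.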

[10] = qHTS assay to identify small molecule agonists of H2AX - cell viability counter screen (AID 1224847; calls by dose curve; note: nearly all actives have a fitted effect of over 30% in size; note: potency is the fitted concentration of half-maximal effect)
Summary of the method: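 Read-out: CellTiter-Glo luminescence, 30 min RT. Cells: wild-type CHO-K1, 1000/well, 10% FBS, plated overnight at 37C. Treatment: 15 concentrations, 3 hr, 37C, 0.76% DMSO.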

[11] = qHTS RealTime-Glo MT Cell Viability Assay in HepG2 cells - 24 hour (AID 1224867); note: nearly all actives have a fitted effect of over 50% in size; note: potency is the fitted concentration of half-maximal effect
Summary of the method: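 Tox21 10K library screened in qHTS format on HepG2 cells carrying RealTime-Glo reagents. Compounds were added after a 5 h preincubation, and the luminescent signal from continuous culture was measured repeatedly during 40 h treatment.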

[12] = qHTS RealTime-Glo MT Cell Viability Assay in HEK293 cells - 32 hour (AID 1224868); note: nearly all actives have a fitted effect of over 50% in size; note: potency is the fitted concentration of half-maximal effect
Summary of the method: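 Luminescence generated by NanoLuc from substrate produced by living HEK293 cells served as the viability signal. Each value reflects the reading at its stated time point during continuous 40 h compound exposure at 37 C.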

[13] = A CellTox Green Cytotoxicity Assay to monitor cytotoxicity in HEK293 cells - 0 hour (AID 1224869); note: nearly all actives have a fitted effect of over 50% in size
Summary of the method: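 HEK293 cells, 600/well, were preincubated 5 hours and then exposed to compounds at 37 C for up to 40 hours. A cell-impermeant cyanine dye staining dead-cell DNA was read by fluorescence at 0, 8, 16, 24, 32 and 40 h time points.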

[14] = qHTS assay to identify small molecule antagonists of the estrogen related receptor signaling pathway with the pleiotropic PPARgamma coactivator (PGC) from Tox21 10K library (AID 1224841; call rule not given here; note: potency is the fitted concentration of half-maximal effect)
Summary of the method: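 PGC/ERR cell line, 2,000 cells/well, pre-incubated 6 hours at 37 C, then exposed to compounds for 18 hours at 37 C; luciferase read with One-Glo luminescence after 30 min at room temperature.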

[15] = qHTS assay to identify small molecule agonists of the estrogen related receptor signaling pathway with the pleiotropic PPARgamma coactivator (PGC) from Tox21 10K library (AID 1224842); note: nearly all actives have a fitted effect of over 15% in size; note: potency is the fitted concentration of half-maximal effect
Summary of the method: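 PGC/ERR reporter cell line, 2,000 cells per well, incubated 6 h at 37 C before 23 nL compound in DMSO was added. After 18 h at 37 C, One-Glo luminescence read following 30 min at room temperature.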

[16] = qHTS assay to identify small molecule antagonists of the estrogen related receptor (ERR) signaling pathway from Tox21 library (AID 1224848); note: nearly all actives have a fitted effect of over 50% in size; note: potency is the fitted concentration of half-maximal effect
Summary of the method: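 Luminescent reporter read-out (ONE-Glo) from NTP's ERR cell line after 18 h treatment at 37 C with DMSO-dissolved Tox21 compounds; cells pre-plated 6 h beforehand at 2,000 per well.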

[17] = target: Luciferin 4-monooxygenase (Photinus pyralis) (UniProt P08659); test: qHTS assay to identify small molecule inhibitors of firefly luciferase (AID 1224835); note: nearly all actives have a fitted effect of over 25% in size; note: potency is the fitted concentration of half-maximal effect
Sequence of Luciferin 4-monooxygenase (Photinus pyralis) (P08659 whole entry, looked up): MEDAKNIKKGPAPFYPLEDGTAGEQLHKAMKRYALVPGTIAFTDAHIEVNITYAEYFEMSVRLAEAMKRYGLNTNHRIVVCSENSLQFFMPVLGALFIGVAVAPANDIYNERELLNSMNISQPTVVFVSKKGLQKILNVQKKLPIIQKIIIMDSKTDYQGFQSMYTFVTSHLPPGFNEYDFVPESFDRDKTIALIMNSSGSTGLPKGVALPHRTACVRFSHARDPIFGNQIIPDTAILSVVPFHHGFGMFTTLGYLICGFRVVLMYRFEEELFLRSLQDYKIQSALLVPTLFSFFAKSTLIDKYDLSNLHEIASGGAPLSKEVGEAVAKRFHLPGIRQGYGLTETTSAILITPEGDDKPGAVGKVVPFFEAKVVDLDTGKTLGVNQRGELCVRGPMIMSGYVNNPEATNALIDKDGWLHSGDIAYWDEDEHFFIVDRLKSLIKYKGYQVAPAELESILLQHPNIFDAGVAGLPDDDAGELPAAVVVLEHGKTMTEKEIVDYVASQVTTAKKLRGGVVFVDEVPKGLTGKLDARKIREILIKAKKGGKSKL
Summary of the method: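 Biochemical qHTS: compounds run as interplate titrations against purified firefly enzyme, with D-luciferin and ATP each at its KM concentration. Light output recorded by CCD imaging.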

[18] = qHTS assay to identify small molecule agonists of the estrogen related receptor (ERR) signaling pathway from Tox21 library (AID 1224849; calls by dose curve; note: nearly all actives have a fitted effect of over 15% in size); settings: ERR reporter cell line, ONE-Glo luciferase, 18 h; at 92.4 µM (top of the series) unless noted
Summary of the method: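 ERR reporter cells (NTP line) pre-incubated 6 hours at 37 C, then exposed to compounds for 18 hours at 37 C. ONE-Glo luciferase luminescence was read after 30 minutes at room temperature.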

[19] = target: Thyrotropin receptor (Homo sapiens) (UniProt P16473); test: qHTS assay to identify small molecule agonists of the thyroid stimulating hormone receptor (TSHR) signaling pathway (AID 1224843; calls by dose curve; note: nearly all actives have a fitted effect of over 45% in size)
Sequence of Thyrotropin receptor (Homo sapiens) (P16473 whole entry, looked up): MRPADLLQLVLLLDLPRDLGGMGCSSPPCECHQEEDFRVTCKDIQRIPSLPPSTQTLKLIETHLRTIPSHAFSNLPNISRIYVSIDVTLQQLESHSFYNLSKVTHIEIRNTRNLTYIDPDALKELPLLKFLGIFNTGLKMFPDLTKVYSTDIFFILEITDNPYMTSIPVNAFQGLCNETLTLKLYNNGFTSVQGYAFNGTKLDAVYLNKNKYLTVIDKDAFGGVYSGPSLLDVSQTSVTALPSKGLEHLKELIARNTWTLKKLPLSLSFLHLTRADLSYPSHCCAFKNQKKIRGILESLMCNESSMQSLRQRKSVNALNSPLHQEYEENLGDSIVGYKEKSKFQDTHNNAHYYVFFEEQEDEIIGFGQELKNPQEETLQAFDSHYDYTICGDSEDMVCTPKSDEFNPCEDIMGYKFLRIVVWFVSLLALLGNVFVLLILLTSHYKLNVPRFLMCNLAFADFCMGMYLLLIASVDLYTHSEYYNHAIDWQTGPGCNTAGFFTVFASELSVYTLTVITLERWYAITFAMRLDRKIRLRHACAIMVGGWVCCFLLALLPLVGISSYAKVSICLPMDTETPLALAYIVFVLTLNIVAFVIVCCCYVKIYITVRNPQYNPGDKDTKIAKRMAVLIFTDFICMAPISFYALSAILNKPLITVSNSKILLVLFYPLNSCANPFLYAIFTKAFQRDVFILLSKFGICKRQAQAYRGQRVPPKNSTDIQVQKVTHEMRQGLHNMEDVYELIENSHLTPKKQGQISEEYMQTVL
Summary of the method: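 Steps: seed 800 TSHR-HEK293 cells per well; add test compound and hold 30 min at ambient temperature; dispense cAMP-d2 then anti-cAMP cryptate; incubate 1 h at ambient; measure fluorescence intensity.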

Row | Structure (SMILES) | Potency [1] | Potency [2] | Potency [3] | Potency [4] | Potency [5] | Potency [6] | Potency [7] | Potency [8] | outcome [9] | Potency [10] | Potency [11] | Potency [12] | Potency [13] | Potency [14] | Potency [15] | Potency [16] | Potency [17] | activity change, positive = activation [18] | Potency [19]
1 | C1C[C@@H]2[C@H]3CC[C@H](C3)[C@@H]2C1 | inactive | inactive | inactive | inactive | inactive | inactive | inactive | inactive | inactive | inactive | inactive | inactive | inactive |  |  |  |  |  | 
2 | Cc1cc(O)ccc1O | 61.8 µM (active) | inactive | inactive | inactive |  |  |  |  |  | 51 µM (active) | inactive |  | inactive | inactive | inactive | inactive |  |  | 
3 | O=C1C(=O)c2ccccc2C(O)=C1C1CCC(c2ccc(Cl)cc2)CC1 (stereo not given) | inactive |  |  |  |  | inactive | inactive | inactive |  | inactive | inactive | inactive | inactive |  | inactive | 10.6 µM (active) | inactive | 0.683% [at 42.5 µM] | 
4 | CCCCCCCC/C=C\CCCCCCCCO | inactive | inactive | inactive |  |  | inactive | inactive | inactive | inactive | inactive | inactive | inactive |  | inactive | inactive | inactive |  | 4.79% | inactive
5 | Cc1ccc(CO)cc1 | inactive | inactive | inactive | inactive | inactive | inactive | inactive | inactive | inactive | inactive | inactive | inactive | inactive |  |  |  |  |  | inactive
6 | Cc1cccc(O)c1N | 27.6 µM (active) |  |  |  | inactive | inactive |  |  | inactive | inactive | inactive |  | inactive | inactive | inactive |  | inactive | -14.7% | 
7 | CN1CCCN=C1COC(=O)C(O)(c1ccccc1)C1CCCCC1 (stereo not given) | inactive | inactive | inactive | inactive | inactive | inactive | inactive | inactive |  | inactive | inactive | inactive | inactive | inactive | inactive | inactive |  | 6.85% [at 42.5 µM] | 
8 | Clc1ccc(Nc2nnc(Cc3ccncc3)c3ccccc23)cc1 |  |  |  |  | 7.5 µM (active) | inactive |  |  | inactive | inactive | inactive | 21.3 µM (active) | inactive | 13.3 µM (active) | inactive | 11.9 µM (active) |  | -42.3% [at 42.5 µM] | 
9 | CN(C(=O)CN(CCO)CC(=O)N(C)C(C)(C)Cc1ccccc1)C(C)(C)Cc1ccccc1 |  | inactive | inactive | inactive | inactive | inactive |  | inactive |  |  |  | 19 µM (active) |  | inactive | inactive |  | inactive | -27.5% [at 42.5 µM] | 
10 | COc1ccccc1NC(=O)c1cc2ccccc2cc1O |  | inactive | inactive |  | 17.2 µM (active) | inactive |  | inactive |  |  |  | 34.7 µM (active) | inactive | 15.4 µM (active) | inactive | 19.3 µM (active) | 17.8 µM (active) | -49.7% | inactive
11 | CC(=O)[C@H]1[C@H](C#N)C[C@H]2[C@@H]3CC=C4C[C@@H](O)CC[C@]4(C)[C@H]3CC[C@@]21C |  | inactive | inactive |  |  | inactive | inactive | inactive |  |  | inactive |  |  | inactive | inactive |  | inactive | -13.1% [at 42.5 µM] | 
12 | Oc1ccc(Cl)c2cccnc12 |  |  |  |  |  |  | inactive |  | inactive | inactive | inactive |  | inactive | 4.73 µM (active) | inactive | 29.8 µM (active) | inactive | -56.3% [at 42.5 µM] | 
13 | COc1cc(C(=O)NC2CCN(C)CC2)ccc1Nc1ncc2c(n1)N(C1CCCC1)CC(F)(F)C(=O)N2C | 31.5 µM (active) |  |  | 8.88 µM (active) | inactive | 35.3 µM (active) |  |  | inactive |  | 40 µM (active) | 0.0142 µM (active) |  | inactive | 2.5 µM (active) |  |  | -53.6% | inactive
14 | CCOC(=O)c1ccccc1C(=C1C=C(Br)C(=O)C(Br)=C1)c1cc(Br)c(O)c(Br)c1 |  | inactive | inactive |  |  |  |  |  |  |  | inactive |  | inactive | 51.3 µM (active) | inactive | 45.7 µM (active) | 66.8 µM (active) | -32.1% [at 42.5 µM] | inactive
15 | CC(C)(O)c1ccc(CNC(=O)c2cccnc2Oc2ccc3nonc3c2)cc1 |  | inactive | inactive | inactive | 24.3 µM (active) |  |  | inactive | inactive | inactive | inactive |  | inactive |  | inactive | 54.5 µM (active) |  |  | inactive
16 | O=C1c2ccccc2C(=O)C1(O)O |  |  |  |  | inactive | inactive |  | 50.8 µM (active) | inactive |  | inactive | inactive |  | inactive | inactive |  | inactive |  | 
17 | CN1CC(=O)N2[C@H](c3ccc4c(c3)OCO4)c3[nH]c4ccccc4c3C[C@@H]2C1=O |  | inactive | inactive | inactive | inactive |  | inactive | inactive | inactive | inactive | inactive | inactive |  |  |  |  | inactive |  | inactive
18 | COc1cc(N)c(Cl)cc1C(=O)NC1CCN(CCCOc2ccc(F)cc2)CC1OC (stereo not given) |  | inactive | inactive |  |  |  | inactive | inactive |  |  | inactive | 3.01 µM (active) |  |  | inactive | 11.9 µM (active) | inactive |  | inactive
